Screens (PubChem BioAssay)
PKA-R1A act – activators of PKA-R1A complex; PKA-R1A dissociation, Cy5-IP20 fluorescence polarization; scaled: DMSO 0%, 113 µM cGMP 100%; activation, % at 11.4 µM; actives 0.083% (n = 340,000); AID 504707;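 active = percent activation above the mean of all tested compounds plus 3 SD, cut at about 19% in these data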;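 note: higher means more PKAc released from R1A so a rise in polarization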
MsrA inhibitor – bovine MsrA inhibition | purified bovine MsrA, absorbance read-out | inhibition, % at 15.5 µM | actives 0.75% (n = 360,000) | AID 651718;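 note: 0% = vehicle wells with enzyme and 100% = reference inhibitor wells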
MsrA act – activates bovine MsrA enzyme; activation, % at 10.6 µM; purified bovine MsrA, absorbance read-out; actives 0.3% (n = 360,000); in the data active = activation above about 7.5%;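 note: 0% = vehicle and 100% = reference activator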
PKA-R2B act – activates the human PKA-R2B holoenzyme complex; PKA-R2B holoenzyme dissociation, Cy5-IP20 fluorescence polarization; R2B truncated from residue 108, S112A mutant; 0% DMSO only, 100% 113 µM cGMP; activation, % at 11.4 µM; P22694+P31323; actives 0.079% (n = 340,000);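 active = activation above a cutoff set at the mean over all compounds plus 3 SD, cut at about 18% in these data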;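 note: higher means more holoenzyme dissociation and a rise in polarization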
Target sequence (P31323 whole entry, looked up, other chains not shown, the tested form may be a part): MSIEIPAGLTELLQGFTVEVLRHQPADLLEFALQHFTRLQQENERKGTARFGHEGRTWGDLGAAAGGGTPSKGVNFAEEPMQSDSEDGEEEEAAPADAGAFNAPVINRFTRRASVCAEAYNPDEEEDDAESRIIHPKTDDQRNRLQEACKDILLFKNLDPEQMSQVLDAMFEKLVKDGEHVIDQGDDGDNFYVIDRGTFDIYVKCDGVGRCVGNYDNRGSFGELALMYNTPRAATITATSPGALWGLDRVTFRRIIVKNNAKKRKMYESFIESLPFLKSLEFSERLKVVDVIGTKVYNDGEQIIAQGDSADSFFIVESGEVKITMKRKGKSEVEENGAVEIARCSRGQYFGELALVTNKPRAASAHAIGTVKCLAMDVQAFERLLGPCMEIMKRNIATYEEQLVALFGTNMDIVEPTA
MsrA inh confirm – bovine MsrA inhibition, confirmed; inhibition, % at 15.5 µM; purified bovine MsrA, absorbance read-out; shares compounds with MsrA inhibitor; actives 41% (n = 2,300); AID 651822;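 note: coupled to thioredoxin reductase with NADPH and selenocystamine and DMSO as substrate; 0% = vehicle only and 100% = full effect of reference inhibitor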
An asterisk follows results filed as active; nt = not tested or not shown. Shown are actives, neighbours in structure and some others; about 1.1% of the full set was active somewhere. Cut-off read from the data, not from the text of the source, unless noted: active = inhibition above about 4.5%; inactive = the rest.

SMILES	PKA-R1A act	MsrA inhibitor	MsrA act	PKA-R2B act	MsrA inh confirm
N#C/C(=C/Nc1ccccc1)c1ccsc1	8	4.8*	-15	1	2
CN1C2CCC1/C(=C\c1ccc(F)cc1)C(=O)/C2=C/c1ccc(F)cc1	0	0	-6	-5	nt
CS(=O)(=O)c1ccc2nc(NC(=O)c3ccc(NS(=O)(=O)c4cccc([N+](=O)[O-])c4)cc3)sc2c1	7	5.3*	-2	0	5.3*
CSc1ncccc1C(=O)OCC(=O)NC1CCCC1	10	0	-4	0	nt
C/C(CC(C)C)=N\Nc1ccc(S(N)(=O)=O)cc1[N+](=O)[O-]	-6	11*	-5	8	5.6*
C/C(=N\Nc1nnc2c3ccccc3n(C)c2n1)c1ccc(C)o1	-3	5.6*	-3	8	2
COc1ccc(C(=O)/C(C#N)=N/Nc2ccccc2[N+](=O)[O-])cc1	0	3	-1	-7	nt
CN(/N=C/c1ccncc1)c1cnc2ccccc2n1	7	4.7*	-17	4	4
COc1ccc(/C=[N+](\[O-])C2N(c3ccccc3)C(=S)SC2(C)C)cc1OC (centres undefined)	0	5.0*	-5	-3	3
CO[C@@H]1CN(C)C(=O)c2cc(NC(=O)NC3CCCCC3)ccc2OC[C@@H](C)N(CCc2ccccc2)C[C@@H]1C	nt	0	nt	nt	nt
CN(C)c1ccc(C=Nc2ccccc2)cc1	-10	3	-3	4	nt
O=C(O)c1cccc(Nc2nc(-c3cccnc3)nc3ccccc23)c1	2	5.6*	-3	2	2
COc1ccc(CNC(=O)C2(C)Cc3c(-c4ccc5c(c4)OCO5)ccnc3O2)cc1OC (centres undefined)	nt	-2	0	nt	nt
O=c1cc(-c2ccc(O)cc2)oc2ccc(O)cc12	5	5.5*	-2	-11	2
COc1ccc(/C=C/C(=O)N2CCNC(=O)C2)c(OC)c1	-18	4.8*	-9	-9	3
COc1ccc(NC(=O)c2sc3nc(N4CCOCC4)c4c(c3c2N)CC(C)(C)OC4)cc1	5	0	-3	-1	nt
Nc1n[nH]c(N)c1N=Nc1ccc(Cl)cc1	-1	6.1*	-5	-8	3
COc1ccc(/C=C2\SC(=O)N(CC(=O)NN3CCN(C)CC3)C2=O)cc1OC	-3	4.9*	-4	-1	3
O=[N+]([O-])c1ccc(N/N=C2\CC3CC=CC23)c([N+](=O)[O-])c1 (centres undefined)	-12	5.6*	-8	-8	4
CCCn1c(Cc2ccccc2)n[nH]c1=S	-3	0	1	-11	nt
COC(=O)CC#C[C@@H](C)[C@H](NS(=O)(=O)c1ccc(C)cc1)C(C)(C)C	nt	1	nt	nt	nt
CCCN1CCCCC(NC(=O)c2ccc3ccccc3c2)C1=O (centres undefined)	nt	0	nt	nt	nt
CN(C)c1ccc(/C=N/NC(=O)CNC(=O)c2ccncc2)cc1	16	5.1*	-7	-1	5.1*
O=C(N/N=C/c1ccc(-c2ccccc2C(=O)O)o1)c1cccs1	2	6.8*	-5	5	4.6*
COc1ccccc1/C=C/C1=NC(=C\C=C/c2ccccc2)/C(=O)O1	0	6.4*	-6	8	2
SMILES	PKA-R1A act	MsrA inhibitor	MsrA act	PKA-R2B act	MsrA inh confirm
CN(CCO)S(=O)(=O)c1ccc2c(c1)C(=NNC(N)=O)c1cc(S(=O)(=O)N(C)CCO)ccc1-2	-8	4.8*	-5	-14	3
Cc1ccc(C2=NS(=O)(=O)N(C)C(C(=O)N3CCCCC3)=C2)cc1	-14	5.0*	-3	-5	3
CC(OC(=O)c1ccco1)C(=O)Nc1ccc(Cl)cn1 (centres undefined)	3	0	-8	3	nt
Cc1ccc(N/N=C2/CCCNC2=O)cc1	-4	0	-10	-4	nt
COc1cc(OC)c2c(-c3cccc(-c4cccc(C)c4)c3)cc(=O)oc2c1	-9	1	-4	-4	nt
COc1cc(/C=N/NC(=O)C(=O)NCc2ccco2)cc(Br)c1O	-1	6.0*	-7	-1	4
COc1cc(OC)c(/C=N/NC(=O)c2ccncc2)cc1Br	nt	5.2*	-4	nt	4
Cc1cc(C)c(S(=O)(=O)/N=C2\C=C(NS(=O)(=O)c3ccccc3)C(=O)c3ccccc32)c(C)c1	6	0	1	-10	nt
CN(C)c1ccc(/C=N/N=C2/SC(CC(=O)O)C(=O)N2c2ccc(O)cc2)cc1 (centres undefined)	-2	5.4*	-6	8	5.0*
CCNC(=O)C1(C)CCN1C(=O)CCc1cccc(Cl)c1 (centres undefined)	nt	2	2	nt	nt
Cc1ccc(N/N=C/c2c(C)c(C#N)c(=O)n(C)c2O)cc1C	3	5.9*	-3	10	6.6*
COC(=O)C1=C(C)N(C)C(=NCc2ccc(OC)cc2)NC1c1ccccc1 (centres undefined)	nt	1	nt	nt	nt
CC(=O)C1=C(O)C(=O)N(Cc2ccccc2)C1c1ccc([N+](=O)[O-])cc1 (centres undefined)	-12	3	-4	-8	nt
